The source of these data is PubChem BioAssay (NCI).

About 83,000 compounds went through this panel and 20% of them were active in at least one assay; those are over-represented in the sample as a whole.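 48-hour exposure, single concentration, 96-well plates; percent growth endpoint where 0 means no net growth. Active: below 10.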 Active and inactive are the calls of the source.

One assay relates to COLO 205 colon. Kind of assay: NCI-60 one-dose screen, 48 h (100 = growth as untreated, 0 = no growth, -100 = all killed). The conditions noted are these: 10 µM unless noted.
`OC(c1ccccc1)c1nnc(SCc2ccccc2)n1Cc1ccccc1` (stereo not drawn): the growth is 102% (inactive).
For `COc1ccc(/C=C2\SC(=Nc3ccccc3)NC2=O)cc1`, the growth is -94.3% (active).
Turning to `COc1ccc(-n2c(C(O)c3ccccc3)nn(CN3CCOCC3)c2=S)cc1` (stereo not drawn), the growth is 112% (inactive).
Consider `CN(O)c1nc(N(C)O)nc(N2CCOCC2)n1`, for which the growth is 3.87% (active).
In the case of `O=C(NC(=S)Nc1cccc(NC(=S)NC(=O)c2ccccc2)c1)c1ccccc1`, the growth was 56.5% (inactive).
Same read-out and setting: then `Cn1c2c(c(=O)[nH]c1=O)NC1=C(C(=O)c3ccccc31)C1(C=C(O)c3ccccc31)N2` (stereo not drawn), with 121% (inactive).
The same measure, in the same setting: then `Nc1nc(Nc2cccc(F)c2)nc2ccccc12`, with -54.1% (active).
Still for that read-out and setting: then `COc1cc(OC)cc(N2C(=O)N(Cc3ccc(C(C)(C)C)cc3)c3ccccc3S2(=O)=O)c1`, with 83.6% (inactive); and `CC/C=C\C[C@H](O)C/C=C1/C(=O)C=C[C@@H]1C/C=C\CCCC(=O)OCCS(=O)(=O)c1ccccc1`, with 43.6% (inactive).
For `COc1ccc(C2Nc3ncnc(N)c3N=C3c4ccccc4C(=O)C32)cc1` (stereo not drawn), the growth was 93.2% (inactive).
On to `O=CCCCC(O)C=O` (stereo not drawn), for which the growth was 100% (inactive).
For `COC(=O)/C(=C\c1c(-c2ccccc2)[nH]c2ccccc12)S(C)(=O)=O`, the growth was 24.3% (inactive).
Turning to `COc1ccc(-c2nsc3c2NC(=O)CC3c2ccsc2)cc1` (stereo not drawn), the growth is -77.3% (active).
Same read-out and setting: then `FC(F)(F)c1cccc(Nc2nc(-c3ccccc3)nc3ncccc23)c1`, with -75% (active); and `COC(=O)/C(=C\c1c(C)[nH]c2ccccc12)S(=O)(=O)c1ccccc1`, with 31.8% (inactive); and `O=Nc1c(O)ccc2ccccc12.O=Nc1c(O)ccc2ccccc12.O=Nc1c([O-])ccc2ccccc12.[Fe+3]`, with 103% (inactive).
Same read-out and setting: in the case of `COc1cccc(C(=O)Cn2cc(/C=C(\C#N)S(=O)(=O)c3ccccc3)c3ccccc32)c1` it was 90.7% (inactive); in that of `CC(=O)O[C@@H]1/C=C/C(=O)N[C@@H](C)CCC/C=C/[C@@H]2CCC[C@H]21`, 114% (inactive); in that of `CC(C)(C)c1ccc(C2CC(=O)C3=C(C2)Nc2ccccc2N(C(=O)c2ccccc2Cl)C3c2ccc(F)cc2)cc1` (stereo not drawn), -63.5% (active).
For the compound `O=C1/C=C/[C@@H](O)[C@@H]2C[C@@H](O)C[C@H]2/C=C/CCCCO1`, the growth was -49.7% (active).
The same measure, in the same setting: in the case of `CN1CCN(c2nc(Nc3ccc(O)cc3)nc3ccccc23)CC1` it was 44.1% (inactive).
Still for that read-out and setting: in the case of `O=C(NN1C(=O)CSC1c1ccc(Cl)cc1)c1[nH]c2ccc(F)cc2c1-c1ccccc1` (stereo not drawn) it was 13.6% (inactive); in that of `CSc1nc2c(c(=O)n1C)N=C1c3ccccc3C(=O)C1C(c1ccccc1)N2` (stereo not drawn), 73.5% (inactive).
Still for that read-out and setting: then `CCCC(=O)CC(C)=O.CCCC(=O)CC(C)=O.[Cu]`, with 97.4% (inactive); and `N#C/C(=C\c1c(-c2ccccc2)[nH]c2ccccc12)S(=O)(=O)c1ccccc1`, with 12.8% (inactive); and `O=C(Nc1ccc(Cl)cc1)c1cc2ccccc2cc1OP(=O)(O)O`, with 98.9% (inactive).
Turning to `COc1ccc(/C=C2\N=C(c3ccccc3)N(c3ccc(-c4nc5ccc(C)cc5s4)cc3)C2=O)cc1`, the growth was 97.1% (inactive).
For the compound `CSc1nc2c(c(=O)[nH]1)N=C1c3ccccc3C(=O)C1C(c1ccccc1)N2` (stereo not drawn), the growth is 33.5% (inactive).
On the same count and under the same terms, in the case of `CCOC(=O)c1c(Cl)c2c(n1Cc1ccccc1)-c1oncc1CCC2` it was 56.9% (inactive); in that of `COc1cc([C@@H]2NC(=O)NC(C)=C2C(=O)Nc2nc(-c3ccc(Cl)cc3)cs2)ccc1O`, 116% (inactive); in that of `N#C/C(=C\c1c(-c2ccccc2)[nH]c2ccccc12)C(=O)c1ccccc1`, 25.6% (inactive).
For `CCN(CC)c1cc(C)c2cc(NC(=O)c3cccc(OC)c3)ccc2n1`, the growth was 89.7% (inactive).
With `COc1nc2c(c(=O)n1C)N=C1c3ccccc3C(=O)C1C(c1ccccc1)N2` (stereo not drawn), the growth is 106% (inactive).
On the same count and under the same terms, then `CCOc1ccccc1CN1CCc2nc3cc(C(C)(C)C)[nH]n3c(=O)c2C1`, with 112% (inactive); and `COc1ccc(-n2c(C(O)c3ccccc3)n[nH]c2=S)cc1` (stereo not drawn), with 110% (inactive); and `CC(=O)n1cc(-c2c[nH]c3ccccc23)c(-c2ccc(Cl)cc2)n1`, with 92.4% (inactive).
Still for that read-out and setting: in the case of `N#CC(C#N)=Cc1c(-c2ccccc2)[nH]c2ccccc12` it was 20.4% (inactive); in that of `Nc1ccc(C2c3ccccc3Oc3ccccc32)cc1`, 105% (inactive); in that of `COc1cc(C#N)cc2[nH]c(=O)oc12`, 105% (inactive).

Another assay concerns DU-145 prostate. The description is as above. The conditions noted are these: 10 µM unless noted.
As to `OC(c1ccccc1)c1nnc(SCc2ccccc2)n1Cc1ccccc1` (stereo not drawn), the growth was 108% (inactive).
As for `COc1ccc(/C=C2\SC(=Nc3ccccc3)NC2=O)cc1`, the growth is -50.8% (active).
As for `COc1ccc(-n2c(C(O)c3ccccc3)nn(CN3CCOCC3)c2=S)cc1` (stereo not drawn), the growth was 109% (inactive).
Regarding `CN(O)c1nc(N(C)O)nc(N2CCOCC2)n1`, the growth is 38.8% (inactive).
On the same count and under the same terms, then `O=C(NC(=S)Nc1cccc(NC(=S)NC(=O)c2ccccc2)c1)c1ccccc1`, with 77.5% (inactive); and `Cn1c2c(c(=O)[nH]c1=O)NC1=C(C(=O)c3ccccc31)C1(C=C(O)c3ccccc31)N2` (stereo not drawn), with 89% (inactive).
On to `Nc1nc(Nc2cccc(F)c2)nc2ccccc12`, for which the growth is 67.9% (inactive).
For the compound `COc1cc(OC)cc(N2C(=O)N(Cc3ccc(C(C)(C)C)cc3)c3ccccc3S2(=O)=O)c1`, the growth is 96.2% (inactive).
Still for that read-out and setting: in the case of `CC/C=C\C[C@H](O)C/C=C1/C(=O)C=C[C@@H]1C/C=C\CCCC(=O)OCCS(=O)(=O)c1ccccc1` it was 47.7% (inactive); in that of `COc1ccc(C2Nc3ncnc(N)c3N=C3c4ccccc4C(=O)C32)cc1` (stereo not drawn), 102% (inactive).
The same measure, in the same setting: then `O=CCCCC(O)C=O` (stereo not drawn), with 106% (inactive); and `COC(=O)/C(=C\c1c(-c2ccccc2)[nH]c2ccccc12)S(C)(=O)=O`, with -5.09% (active).
Still for that read-out and setting: in the case of `COc1ccc(-c2nsc3c2NC(=O)CC3c2ccsc2)cc1` (stereo not drawn) it was -8.61% (active).
For the compound `FC(F)(F)c1cccc(Nc2nc(-c3ccccc3)nc3ncccc23)c1`, the growth was 75.1% (inactive).
The same measure, in the same setting: in the case of `COC(=O)/C(=C\c1c(C)[nH]c2ccccc12)S(=O)(=O)c1ccccc1` it was -53.4% (active).
Same read-out and setting: then `O=Nc1c(O)ccc2ccccc12.O=Nc1c(O)ccc2ccccc12.O=Nc1c([O-])ccc2ccccc12.[Fe+3]`, with 125% (inactive); and `COc1cccc(C(=O)Cn2cc(/C=C(\C#N)S(=O)(=O)c3ccccc3)c3ccccc32)c1`, with 105% (inactive).
Same read-out and setting: in the case of `CC(=O)O[C@@H]1/C=C/C(=O)N[C@@H](C)CCC/C=C/[C@@H]2CCC[C@H]21` it was 112% (inactive); in that of `CC(C)(C)c1ccc(C2CC(=O)C3=C(C2)Nc2ccccc2N(C(=O)c2ccccc2Cl)C3c2ccc(F)cc2)cc1` (stereo not drawn), 37% (inactive).
On to `O=C1/C=C/[C@@H](O)[C@@H]2C[C@@H](O)C[C@H]2/C=C/CCCCO1`, for which the growth is 19.3% (inactive).
For the compound `CN1CCN(c2nc(Nc3ccc(O)cc3)nc3ccccc23)CC1`, the growth was 63% (inactive).
Consider `O=C(NN1C(=O)CSC1c1ccc(Cl)cc1)c1[nH]c2ccc(F)cc2c1-c1ccccc1` (stereo not drawn), for which the growth was 77.2% (inactive).
On the same count and under the same terms, then `CSc1nc2c(c(=O)n1C)N=C1c3ccccc3C(=O)C1C(c1ccccc1)N2` (stereo not drawn), with 81.9% (inactive); and `CCCC(=O)CC(C)=O.CCCC(=O)CC(C)=O.[Cu]`, with 110% (inactive).
Still for that read-out and setting: then `N#C/C(=C\c1c(-c2ccccc2)[nH]c2ccccc12)S(=O)(=O)c1ccccc1`, with 21.2% (inactive); and `O=C(Nc1ccc(Cl)cc1)c1cc2ccccc2cc1OP(=O)(O)O`, with 24.9% (inactive).
Same read-out and setting: in the case of `COc1ccc(/C=C2\N=C(c3ccccc3)N(c3ccc(-c4nc5ccc(C)cc5s4)cc3)C2=O)cc1` it was 77.9% (inactive).
With `CSc1nc2c(c(=O)[nH]1)N=C1c3ccccc3C(=O)C1C(c1ccccc1)N2` (stereo not drawn), the growth is 75.4% (inactive).
Turning to `CCOC(=O)c1c(Cl)c2c(n1Cc1ccccc1)-c1oncc1CCC2`, the growth was 103% (inactive).
The same measure, in the same setting: then `COc1cc([C@@H]2NC(=O)NC(C)=C2C(=O)Nc2nc(-c3ccc(Cl)cc3)cs2)ccc1O`, with 102% (inactive); and `N#C/C(=C\c1c(-c2ccccc2)[nH]c2ccccc12)C(=O)c1ccccc1`, with 31.7% (inactive).
Same read-out and setting: in the case of `CCN(CC)c1cc(C)c2cc(NC(=O)c3cccc(OC)c3)ccc2n1` it was 92.9% (inactive); in that of `COc1nc2c(c(=O)n1C)N=C1c3ccccc3C(=O)C1C(c1ccccc1)N2` (stereo not drawn), 94.6% (inactive).
On the same count and under the same terms, then `CCOc1ccccc1CN1CCc2nc3cc(C(C)(C)C)[nH]n3c(=O)c2C1`, with 115% (inactive); and `COc1ccc(-n2c(C(O)c3ccccc3)n[nH]c2=S)cc1` (stereo not drawn), with 113% (inactive); and `CC(=O)n1cc(-c2c[nH]c3ccccc23)c(-c2ccc(Cl)cc2)n1`, with 96.3% (inactive).
`N#CC(C#N)=Cc1c(-c2ccccc2)[nH]c2ccccc12`: the growth is 15.7% (inactive).
Same read-out and setting: in the case of `Nc1ccc(C2c3ccccc3Oc3ccccc32)cc1` it was 106% (inactive).
As for `COc1cc(C#N)cc2[nH]c(=O)oc12`, the growth is 99% (inactive).
